Assay in all cases: DAPPL (digital affinity profiling via proximity ligation, sequencing); 10 mM Tris-HCl pH 7.5, 50 mM NaCl, 1 mM DTT, 4% glycerol, room temperature, 30 min; GST-TFs on glutathione beads, 16-mer random dsDNA library, 0.1% formaldehyde crosslink after washing; high values mean tight binding
What all share (conditions): protein: recombinant; tags: N-terminal GST; dsDNA, one strand shown

The target in experiment [1] is T1, ETV2 (Homo sapiens, UniProt O00321 1-342).
T1 sequence: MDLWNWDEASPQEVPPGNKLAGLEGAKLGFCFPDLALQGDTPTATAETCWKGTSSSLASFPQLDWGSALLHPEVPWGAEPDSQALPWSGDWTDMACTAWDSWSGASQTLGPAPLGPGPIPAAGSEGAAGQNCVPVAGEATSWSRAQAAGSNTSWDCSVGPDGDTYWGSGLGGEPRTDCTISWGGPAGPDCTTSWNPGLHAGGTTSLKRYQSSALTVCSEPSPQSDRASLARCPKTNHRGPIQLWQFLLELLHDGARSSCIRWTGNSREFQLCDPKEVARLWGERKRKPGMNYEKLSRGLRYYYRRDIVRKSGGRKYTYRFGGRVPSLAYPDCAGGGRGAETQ
A digest of the protocol:
(§1)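 Each value of binding signal is a hexamer's read frequency for a factor divided by the same hexamer's frequency in the tag-only sample. Barcoded, bead-captured GST fusions of human transcription factors made in yeast were pooled with that sample and incubated with 200 nmole of a random double-stranded 16-mer DNA library in Tris/NaCl/DTT/glycerol buffer at room temperature for 30 min. Washing, 0.1% formaldehyde crosslinking, proximity ligation, PCR and Illumina NextSeq500 sequencing followed.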

The target in experiment [2] is CRX (Homo sapiens, UniProt O43186 1-299). The procedure, abridged:
as §1

The target in experiment [3] is ETV1 (Homo sapiens, UniProt P50549 1-477). A digest of the protocol: as §1
Sequence of ETV1 (P50549 whole entry): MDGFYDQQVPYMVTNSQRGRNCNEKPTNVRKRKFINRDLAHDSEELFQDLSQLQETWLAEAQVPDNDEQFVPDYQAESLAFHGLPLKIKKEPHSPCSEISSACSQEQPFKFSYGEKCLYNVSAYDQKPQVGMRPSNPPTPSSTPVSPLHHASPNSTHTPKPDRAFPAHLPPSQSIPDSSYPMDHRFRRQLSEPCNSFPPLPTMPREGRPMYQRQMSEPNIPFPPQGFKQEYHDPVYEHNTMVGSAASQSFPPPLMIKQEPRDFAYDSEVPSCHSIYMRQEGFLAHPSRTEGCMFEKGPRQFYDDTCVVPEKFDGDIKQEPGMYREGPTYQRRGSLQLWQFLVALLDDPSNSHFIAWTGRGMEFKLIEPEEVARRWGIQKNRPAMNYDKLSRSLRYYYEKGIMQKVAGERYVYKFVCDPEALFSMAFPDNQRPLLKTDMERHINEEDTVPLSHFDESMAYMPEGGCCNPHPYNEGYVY
Experiment [4] has as its target T2, ERF (Homo sapiens, UniProt P50548 1-548).
T2 sequence: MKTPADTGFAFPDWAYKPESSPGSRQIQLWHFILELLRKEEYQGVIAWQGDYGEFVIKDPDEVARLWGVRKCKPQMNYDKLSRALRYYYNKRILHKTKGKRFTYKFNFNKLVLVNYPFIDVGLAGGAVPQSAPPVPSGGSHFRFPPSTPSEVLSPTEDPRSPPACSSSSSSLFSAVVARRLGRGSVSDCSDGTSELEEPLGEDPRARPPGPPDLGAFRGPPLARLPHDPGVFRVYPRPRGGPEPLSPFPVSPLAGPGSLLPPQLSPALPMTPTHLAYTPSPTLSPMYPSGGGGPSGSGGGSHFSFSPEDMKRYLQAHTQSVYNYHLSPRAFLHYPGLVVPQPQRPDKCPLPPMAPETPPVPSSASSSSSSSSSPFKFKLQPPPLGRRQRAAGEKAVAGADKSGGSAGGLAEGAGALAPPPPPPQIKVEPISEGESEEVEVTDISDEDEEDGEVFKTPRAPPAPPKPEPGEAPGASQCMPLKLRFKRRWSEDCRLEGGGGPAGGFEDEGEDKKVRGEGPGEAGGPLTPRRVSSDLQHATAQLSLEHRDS
The procedure, abridged:
as §1

The target in experiment [5] is T3, ETV3L (Homo sapiens, UniProt Q6ZN32 1-361).
T3 sequence: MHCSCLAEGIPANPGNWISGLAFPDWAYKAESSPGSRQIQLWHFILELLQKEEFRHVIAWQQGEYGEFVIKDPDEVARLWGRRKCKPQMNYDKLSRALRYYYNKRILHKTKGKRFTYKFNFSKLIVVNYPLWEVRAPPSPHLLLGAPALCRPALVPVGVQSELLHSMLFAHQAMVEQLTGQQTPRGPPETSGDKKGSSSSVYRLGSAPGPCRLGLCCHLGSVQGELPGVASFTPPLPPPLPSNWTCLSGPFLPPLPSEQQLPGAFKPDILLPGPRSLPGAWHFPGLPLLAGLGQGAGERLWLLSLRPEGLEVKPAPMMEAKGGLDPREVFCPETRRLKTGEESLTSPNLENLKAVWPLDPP
A digest of the protocol:
as §1

Experiment [6] has as its target T4, SPDEF (Homo sapiens, UniProt O95238 1-335).
T4 sequence: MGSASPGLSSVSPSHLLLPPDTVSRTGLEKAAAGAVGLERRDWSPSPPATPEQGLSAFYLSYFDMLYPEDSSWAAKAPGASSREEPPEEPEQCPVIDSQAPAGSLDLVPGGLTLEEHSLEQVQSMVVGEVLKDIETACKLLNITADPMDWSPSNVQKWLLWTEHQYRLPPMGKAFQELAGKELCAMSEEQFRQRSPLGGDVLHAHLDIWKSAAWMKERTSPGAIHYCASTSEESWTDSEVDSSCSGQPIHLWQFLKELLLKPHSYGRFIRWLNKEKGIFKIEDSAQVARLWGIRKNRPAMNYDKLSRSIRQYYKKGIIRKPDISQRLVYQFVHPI
A digest of the protocol: as §1

For experiment [7], the target named is T5, ETV7 (Homo sapiens, UniProt Q9Y603 1-341).
T5 sequence: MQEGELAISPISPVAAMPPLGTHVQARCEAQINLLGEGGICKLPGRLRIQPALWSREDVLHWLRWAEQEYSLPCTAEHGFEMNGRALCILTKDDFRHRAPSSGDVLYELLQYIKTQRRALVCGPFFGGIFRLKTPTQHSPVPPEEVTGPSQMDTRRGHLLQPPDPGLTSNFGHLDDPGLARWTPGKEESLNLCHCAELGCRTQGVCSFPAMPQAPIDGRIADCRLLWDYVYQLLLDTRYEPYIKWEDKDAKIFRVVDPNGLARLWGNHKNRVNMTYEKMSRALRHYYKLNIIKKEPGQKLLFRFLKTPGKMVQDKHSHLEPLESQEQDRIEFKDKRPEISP
The procedure, abridged:
as §1

The target of experiment [8] is T6, ETV3 (Homo sapiens, UniProt P41162-2 1-143).
T6 sequence: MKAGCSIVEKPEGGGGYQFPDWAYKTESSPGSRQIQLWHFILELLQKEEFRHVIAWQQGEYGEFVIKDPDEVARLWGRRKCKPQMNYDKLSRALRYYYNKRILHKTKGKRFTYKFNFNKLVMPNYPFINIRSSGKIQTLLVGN
A digest of the protocol:
as §1

Experiment [9] addresses ETV6 (Homo sapiens, UniProt P41212 1-452). A digest of the protocol:
as §1

Sequence of CRX (O43186 whole entry): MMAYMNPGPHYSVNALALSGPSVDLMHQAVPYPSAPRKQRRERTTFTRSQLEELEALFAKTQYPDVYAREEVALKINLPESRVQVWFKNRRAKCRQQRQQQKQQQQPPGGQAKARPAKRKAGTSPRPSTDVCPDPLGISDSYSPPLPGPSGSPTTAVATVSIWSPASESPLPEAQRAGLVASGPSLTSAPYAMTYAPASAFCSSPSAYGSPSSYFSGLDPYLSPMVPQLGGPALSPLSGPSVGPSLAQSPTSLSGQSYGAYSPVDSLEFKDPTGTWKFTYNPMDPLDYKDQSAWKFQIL
Sequence of ETV6 (P41212 whole entry): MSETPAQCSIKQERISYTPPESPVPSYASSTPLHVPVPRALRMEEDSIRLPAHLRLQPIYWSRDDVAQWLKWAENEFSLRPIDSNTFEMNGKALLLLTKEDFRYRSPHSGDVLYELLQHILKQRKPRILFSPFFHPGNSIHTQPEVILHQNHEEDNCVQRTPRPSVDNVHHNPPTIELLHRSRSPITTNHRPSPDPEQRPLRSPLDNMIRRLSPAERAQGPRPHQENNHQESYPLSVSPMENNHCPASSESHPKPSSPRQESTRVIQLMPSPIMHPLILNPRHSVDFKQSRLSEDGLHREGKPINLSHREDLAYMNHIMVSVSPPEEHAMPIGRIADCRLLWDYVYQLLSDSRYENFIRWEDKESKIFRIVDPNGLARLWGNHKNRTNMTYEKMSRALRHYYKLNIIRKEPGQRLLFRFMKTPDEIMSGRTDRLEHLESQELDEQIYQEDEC

As to AGAACA, the binding signal was 1.03 fold enrichment (6-mer frequency, TF over GST control) in experiment [1]; 1.22 fold enrichment (6-mer frequency, TF over GST control) in experiment [2]; 1.02 fold enrichment (6-mer frequency, TF over GST control) in experiment [3]; 1.07 fold enrichment (6-mer frequency, TF over GST control) in [4]; 1.01 fold enrichment (6-mer frequency, TF over GST control) in [5]; 1.03 fold enrichment (6-mer frequency, TF over GST control) in experiment [6]. Moreover, the binding signal in experiment [7] was 1.07 fold enrichment (6-mer frequency, TF over GST control); in experiment [8], 1.07 fold enrichment (6-mer frequency, TF over GST control); in [9] it was 1.08 fold enrichment (6-mer frequency, TF over GST control).

The record behind these values is publication PMC7862700, “An all-to-all approach to the identification of sequence-specific readers for epigenetic DNA modifications on cytosine”.
